According to PubChem BioAssay (NCATS):
Calls of active or inactive are those of the source. Calls come from the whole dose curve; as a rule, active = well fitted curve in the direction sought with a large enough effect; inactive = no such curve, though single readings can be large or run the other way.

The compounds below were run against Alpha-galactosidase A (Homo sapiens) (UniProt P06280) (assay: Counterscreen for Glucocerebrosidase Inhibitors: qHTS Assay for Human alpha-Galactosidase at pH 4.5 (AID 992)). Details: purified enzyme, fluorogenic substrate; series mostly up to 76.9 µM.
Chain of Alpha-galactosidase A (Homo sapiens) (P06280 whole entry, looked up): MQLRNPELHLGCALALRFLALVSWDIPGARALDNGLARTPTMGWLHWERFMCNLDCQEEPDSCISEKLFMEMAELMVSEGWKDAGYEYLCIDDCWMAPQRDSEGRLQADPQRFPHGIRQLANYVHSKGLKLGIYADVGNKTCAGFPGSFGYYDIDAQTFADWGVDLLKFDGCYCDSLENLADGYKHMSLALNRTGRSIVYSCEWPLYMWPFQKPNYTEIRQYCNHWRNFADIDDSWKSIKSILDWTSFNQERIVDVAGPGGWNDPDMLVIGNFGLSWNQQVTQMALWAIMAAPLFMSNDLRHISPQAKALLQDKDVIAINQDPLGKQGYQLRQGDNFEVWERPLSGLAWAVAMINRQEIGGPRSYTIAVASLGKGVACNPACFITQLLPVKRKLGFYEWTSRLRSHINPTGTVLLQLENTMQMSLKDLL
Source text: NIH Chemical Genomics Center [NCGC]
NIH Molecular Libraries Screening Centers Network [MLSCN]
PI Name: Zheng, Wei [NIH]
Alpha-galactosidase is a homodimeric glycoprotein that hydrolyzes the terminal alpha-galactosyl moieties from glycolipids and glycoproteins. Deficiency of this enzyme results in Fabry Disease with progressive accumulation of globotriaosylceramide and other glycosphingolipids in vascular endothelial cells that causes renal failure, myocardial infarction and stroke, and premature death in patients. It has reported that the improper folding and trafficking of alpha-galactosidase resulted from the genetic mutations may account for a significant numbers of Fabry patients. […] We optimized this alpha-galactosidase assay in 1536-well plate format for identifying the novel small molecule inhibitors with the structures other than the sugar analogs in order to develop the new pharmacological chaperones.
NCGC Assay Protocol Summary:
This is a fluorogenic enzyme assay with 4-Methylumbelliferyl alpha-D-galactopyranoside as the substrate and human […] as the enzyme preparation. Upon the hydrolysis of this fluorogenic substrate, the resulting product, […]. 4-Methyllumbelliferone, can be excited at 365 nm and emits at 440 nm which can be detected by a standard fluorescence plate reader. Data were normalized to the controls for basal activity (without enzyme) and 100% activity (with enzyme). In the AC50 values were determined from concentration-response data modeled with the standard Hill equation.
Assay buffer: 50 mM citric acid, 0.005% Tween-20, pH 4.5. (pH 4.5 is an optimal condition for this enzyme assay)
1536-well assay protocol for the human alpha-galactosidase:
(1) Add 2 ul/well of enzyme (2 nM final)
(2) Add 23 nL compounds in DMSO solution. The final titration was 0.7 nM to 77 uM.
(3) Add 1 ul of substrate (80 uM final)
(4) Incubate at room temperature for 20 min.
(5) Add 2 ul stop solution (1M NaOH and 1M Glycine mixture, pH 10)
(6) Detect the assay plate in a ViewLux plate reader (PerkinElmer) with Ex=365 nm and Em=440nm.
Keywords: Alpha-galactosidase, Fabry Disease, pharmacological chaperone, chaperone therapy, high throughput screening, alpha-galactosidase inhibitor, MLSMR, MLSCN, NIH Roadmap, qHTS and NCGC
`CCCN(CCC)C(=O)Cc1c(-c2ccc(Cl)cc2)nc2c(Cl)cc(Cl)cn12` was tested, and the outcome was “inactive”. In the case of `COc1ccc2c(c1OC)C(=O)O[C@H]2[C@H]1c2cc3c(cc2CCN1C)OCO3`, the outcome is reported as “inactive”. In the case of `C[C@H]1OC[C@@H](C[N+](C)(C)C)O1`, the outcome is reported as “inactive”. In the case of `N#C/C(=C\c1ccc(O)c(O)c1)C(N)=S`, the outcome is reported as “inactive”. In the case of `CS(=N)(=O)CC[C@@H](N)C(=O)O` (stereo partly specified), the outcome is reported as “inactive”. For `O=C(OC1CCN(CCCl)CC1)C(c1ccccc1)c1ccccc1`, the outcome was “inactive”. For `NC[C@H](O)c1ccc(O)cc1`, the outcome was “inactive”. In the case of `CN1CC[C@]2(C)c3cc(O)ccc3N(C)[C@@H]12`, the outcome is reported as “inactive”. With `CCCCN1C2CCC1CC(OC(c1ccc(F)cc1)c1ccc(F)cc1)C2` (stereo unspecified) the outcome was “inactive”. For `C[N+]1(C)[C@@H]2CC[C@H]1CC(OC(=O)[C@@H](CO)c1ccccc1)C2` (stereo partly specified), the outcome was “inactive”. In the case of `CC(C)N(CC[C@@](C(N)=O)(c1ccccc1)c1ccccn1)C(C)C`, the outcome is reported as “inactive”. With `CCc1c(C(=O)OC)ncc2[nH]c3cc(OC)c(OC)cc3c12` the outcome was “inactive”. With `COc1ccc(OC)c([C@H](O)[C@H](C)N)c1` the outcome was “inactive”. In the case of `NNCc1cccc(O)c1`, the outcome is reported as “inactive”. In the case of `CCCCCCC(C)(C)c1ccc([C@@H]2C[C@H](O)CC[C@@H]2CCCO)c(O)c1`, the outcome is reported as “inactive”. `CC[C@@]1(c2ccc(N)cc2)CCC(=O)NC1=O` was tested, and the outcome was “inactive”. `NCC#Cc1ccccc1` was tested, and the outcome was “inactive”. `C[C@]12CC[C@H](O)C[C@@H]1CC[C@H]1[C@H]2CC[C@]2(C)C(=O)CC[C@@H]12` was tested, and the outcome was “inactive”. For `C[C@H](NC(C)(C)C)C(=O)c1cccc(Cl)c1`, the outcome was “inactive”. In the case of `C#CCN(C)[C@@H](C)Cc1ccccc1`, the outcome is reported as “inactive”. For `COc1cc(C=C(C#N)C#N)cc(O)c1O`, the outcome was “inactive”.
